# Only some compounds are listed: those with a hit (about 2.6% of all), similar ones and a draw of the others.
# Cruzain inh Det – blocks cruzain activity in presence of Triton detergent | AID 1478 | 200,000 compounds, 0.43% hits | Potency, µM, for the others: max response, negative = inhibition, hits mostly inhibitors | purified cruzain, Z-FR-AMC fluorescence, 0.01% Triton;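 further: plate controls were neutral wells for no effect and buffer without enzyme for full effect; nearly all actives have a fitted effect of over 40% in size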
# Target sequence (P25779 123-467 limits assumed): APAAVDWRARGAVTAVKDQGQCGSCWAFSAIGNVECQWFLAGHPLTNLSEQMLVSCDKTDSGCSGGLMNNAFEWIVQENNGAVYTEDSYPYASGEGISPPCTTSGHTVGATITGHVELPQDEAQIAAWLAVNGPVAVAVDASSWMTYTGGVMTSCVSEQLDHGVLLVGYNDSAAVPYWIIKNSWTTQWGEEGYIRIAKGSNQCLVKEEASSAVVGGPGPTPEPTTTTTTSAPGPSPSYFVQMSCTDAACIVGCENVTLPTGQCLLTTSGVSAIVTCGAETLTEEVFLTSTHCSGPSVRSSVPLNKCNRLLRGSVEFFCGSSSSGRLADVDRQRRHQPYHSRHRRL
#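 Read-out: AMC fluorescence (360 nm excitation, 450 nm emission), four reads over 2 min, first-to-third difference used. Conditions: cruzain 1.5 nM, Z-FR-AMC 2 uM, pH 5.5 acetate, 5 mM DTT, 0.01% Triton X-100.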
# Cruzain inh noDet – inhibitors of Trypanosoma cruzi cruzain without detergent | purified cruzain, Z-FR-AMC fluorescence, no detergent | Potency, µM, without a hit: max response, negative = inhibition, most hits filed as inhibitors | 200,000 compounds, 2.3% hits;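 further: plate controls were enzyme without inhibitor for no effect and buffer without enzyme for full effect; nearly all actives have a fitted effect of over 40% in size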
#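 Purified cruzain at 1.5 nM, pre-incubated 15 min with compound at room temperature in 100 mM sodium acetate pH 5.5, 5 mM DTT, 0.00005% Triton X-100. Reaction started with 2 uM Z-FR-AMC; AMC fluorescence increase over 60 s gives rate.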
# The depositor's hits bear a star; u = inconclusive; ! = not active in a repeat. The call rests on the fitted dose curve; in most records, active means well fitted curve in the direction sought with a large enough effect; inconclusive means small, poorly fitted or top-dose-only effect, or another doubt; inactive means no such curve, though single readings can be large; an effect the other way counts as inactive or inconclusive. Potency means the concentration at half of the fitted maximal effect.
SMILES,Cruzain inh Det,Cruzain inh noDet
Cc1ccc(C2=NC(c3ccc(F)cc3)=Nc3ccc(C)cc3N2)cc1,-0.6%,25.1µM*
O=C(Nc1ccc(Cl)cc1C(=O)c1ccccc1)c1ccccc1,1.0%,-16.6%
Cc1ccc(NS(=O)(=O)c2ccc(-c3cc(C)no3)cc2)c(C)c1,-9.9%,-7.3%
COc1ccc(C(=O)N2CCC3(CCN(Cc4ccccc4OC)CC3)CC2)cc1,1.7%,-4.5%
Cc1ccc(NC(=O)c2ccc(OC(=O)COc3cccc(Cl)c3)cc2)cc1,-1.8%,12.6µM*
C/C(=N/NC(N)=S)c1ccccc1[N+](=O)[O-],15.8µM*,12.6µM*
c1ccc(C2=Nn3c(nnc3-c3cc(-c4ccccc4)n[nH]3)SC2)cc1,-6.9%,-6.5%
Cc1ccc2c(CN3CCN(S(=O)(=O)/C=C/c4ccccc4)CC3)cc(=O)oc2c1,-2.0%,25.1µM*
Cc1sc(NC(=O)c2cc3ccccc3oc2=O)c(C(=O)OC(C)C)c1-c1ccccc1,-0.6%,3.16µM*
Nc1ccn([C@H]2O[C@@H](COP(=O)(O)O)[C@@H](O)[C@H]2O)c(=O)n1,4.2%,-2.3%
Cc1ccc2c(CC(=O)Nc3ccc(S(=O)(=O)N4CCC(C)CC4)cc3)coc2c1,-7.5%,u
CC(C)N(C#N)c1nc(N2CCOCC2)nc(N2CCOCC2)n1,2.3%,-5.4%
Cc1ccc(C)c(N(C)C(=O)c2cn(C)c(=O)c3ccccc23)c1,-0.7%,7.3%
O=C(Nc1nc2ccccc2s1)c1cc(-c2ccccc2)nn1-c1ccccc1,-1.8%,10µM*
CCc1ccccc1NC(=O)COc1ccc2c(=O)c(Oc3cc(C)ccc3C)coc2c1,-4.8%,u
CCOC(=O)c1ccc(N2CCN(c3cc(C)ccc3C)CC2)c(NC(=O)Nc2ccccc2)c1,0.0%,7.94µM*
COc1cc(NC(=O)COCc2cc(-c3ccc(F)cc3)on2)cc(OC)c1OC,-0.5%,20.4%
CCCCN=C1NN=C(c2cc3ccccc3o2)CS1,-9.4%,7.94µM*
COc1ccc(CNC(=O)CN2C(=O)CCn3nc(-c4ccccc4)cc32)c(OC)c1,-0.7%,-4.6%
C=CCOC(=O)C1=C(C)NC(SCC(=O)Nc2ccc(C)c(Cl)c2)=C(C#N)C1c1ccco1 (stereo unspecified),-6.7%,10µM*
COc1ccc(Nc2ncc(C(=O)N3CCN(Cc4ccccc4)CC3)c3ccccc23)cc1,-0.3%,-0.2%
CCOc1ccccc1Nc1sc(C(=O)c2ccc(Cl)cc2)c(N)c1S(=O)(=O)c1ccccc1,0.8%,3.16µM*
COc1ccc(NC(=O)c2oc3ccc(S(=O)(=O)N(C)C4CCCCC4)cc3c2C)cc1Cl,1.2%,-12.3%
Cc1cc(C(C)(C)C)c(OCCCN2CCOCC2)c(C(C)(C)C)c1,1.7%,5.3%
O=[N+]([O-])c1cccc(S(=O)(=O)c2ccc(N3CCCCC3)c([N+](=O)[O-])c2)c1,-6.8%,u
SMILES,Cruzain inh Det,Cruzain inh noDet
N#CCC(=N)N1CCN(c2ccc(Cl)cc2)CC1,-1.1%,12.6µM*
Cc1ccc(S(=O)(=O)Nc2ccc3c(c2)CCC3)cc1,-12.6%,-6.4%
Cc1ccccc1Nc1c(-c2ccc(Br)cc2O)nc2sccn12,-4.1%,20µM*
Cc1cc(C)cc(OCC(=O)NCCc2nc3ccccc3[nH]2)c1,15.8µM*,16.9%
COc1ccc(NC(=O)c2sc3nc4c(cc3c2N)CN(C(C)C)CC4)c(OC)c1,-9.1%,-3.0%
O=C(COC(=O)c1cccs1)Nc1nc(-c2ccccc2)cs1,-0.3%,10µM*
COc1c(OC(C)=O)ccc(/C=C/c2ccc3cccc(OCc4ccccc4)c3n2)c1[N+](=O)[O-],-2.1%,10µM*
Cc1nc2ccc(S(=O)(=O)NC(C(=O)N3CCN(c4cccc(Cl)c4)CC3)C(C)C)cc2s1 (stereo unspecified),-8.4%,13.6%
Cc1ccccc1C(=O)N1CCN(CCc2ccccn2)CC1,-1.6%,-5.5%
Cc1nnc(SCc2nc3ccccc3[nH]2)s1,-1.8%,-1.4%
Cc1ccc(CSc2ncc(Cl)c(C(=O)Oc3ccc(F)cc3)n2)cc1,-1.0%,-4.2%
Cc1ccc(-c2nc(S(=O)(=O)c3ccc(C)cc3)c(SCC(=O)c3ccccc3)o2)cc1,-5.3%,15.8µM*
O=C(Nc1ccc(OC(F)(F)F)cc1)c1cc2ccccn2n1,-2.1%,25.1µM*
Cc1nc2ccn(Cc3cccnc3)c(=O)c2cc1C(=O)N1CCN(c2ccc(F)cc2)CC1,-8.6%,5.2%
CCOc1cc(C(=O)OCc2cc(=O)n3nc(C4CC4)sc3n2)cc(OCC)c1OCC,-1.1%,-0.7%
CCOc1ccc(N(CC)S(=O)(=O)N2CCCC(C(=O)NCCc3ccccc3OC)C2)cc1 (stereo unspecified),-4.0%,u
O=C(Nc1nc2c(s1)CCCC2)c1ccc(S(=O)(=O)N2CCCc3ccccc32)cc1,-1.6%,u
O=C(Cn1nnc(-c2ccccc2)n1)NCc1ccco1,1.3%,-1.0%
Cc1ccc(-c2csc3ncnc(SCC(=O)c4ccc5c(c4)OCCO5)c23)cc1,4.1%,10µM*
O=C(CSc1nnc2c(n1)[nH]c1ccccc12)Nc1ccc2c(c1)OCO2,-6.0%,25.1µM*
CCc1cc(=O)[nH]c(SCc2nc(-c3ccccc3)no2)n1,-2.6%,-1.4%
COc1ccc(OC)c2sc(NC(=O)c3ccc(S(=O)(=O)N4CCCC4)cc3)nc12,3.7%,1.8%
Cn1c(CCNC(=O)C(C)(C)C)nc2ccccc21,4.4%,4.2%
O=C(Cc1ccc(S(=O)(=O)N2CCCCC2)s1)Nc1ccc(F)c(F)c1,-9.3%,1.2%
O=[N+]([O-])c1ccccc1C1Nc2cccc3cccc(c23)N1,-3.1%,u
SMILES,Cruzain inh Det,Cruzain inh noDet
Cc1onc(-c2ccccc2Cl)c1C(=O)N[C@H]1C(=O)N2[C@H]1SC(C)(C)[C@H]2C(=O)O,-1.5%,1.5%
COc1cc2c(cc1OC)C(COc1ccc3c(C)cc(=O)oc3c1)N(C(=O)c1ccccc1F)CC2 (stereo unspecified),25.6%,u
O=C1c2ccccc2C(Nc2ccc3c(c2)OCO3)N1Cc1ccc2c(c1)OCO2 (stereo unspecified),-3.9%,25.1µM*
COCCn1c(SCC(=O)Nc2ccc3c(c2)OCCO3)nc2c(c1=O)SC(C)C2 (stereo unspecified),-0.4%,-19.4%
COc1ccc(C2CC(=O)N3CN(c4ccccc4F)CSC3=C2C#N)cc1OC (stereo unspecified),1.1%,2.3%
CCc1ccc(NC(=O)C2(c3cccs3)CCOCC2)cc1,-2.8%,-3.5%
COc1ccc(C(=O)NCC(c2ccco2)S(=O)(=O)c2cccs2)cc1 (stereo unspecified),-1.7%,u
Cc1cccc(CNC(=O)CCn2c(=O)c3cccn3c3ccc(F)cc32)c1,-4.2%,10.5%
COc1ccc(Cl)cc1NC(=O)c1cnc2sc(N3CCOCC3)nn2c1=O,0.6%,-15.1%
O=C(CSc1nnc(-c2c[nH]c3ccccc23)o1)c1ccc(-c2ccccc2)cc1,-0.7%,5.01µM*
Cc1nc(C)c(CCNC(=O)c2ccccc2)s1,28.2µM*,u
c1cc(CNc2ccc3c(c2)OCO3)ccn1,-6.3%,-12.3%

# Screening data from PubChem.
